Results on 40 compounds are retold here after PubChem BioAssay (NCI).

Structures are written as SMILES. Compounds without any hit were thinned out: in the full panel of roughly 83,000, 20% have a hit.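 Values shown are percent growth following 48 h exposure of cells in 96-well plates to a single concentration of compound; below 10 was considered active.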 Values without a mark were called inactive. Activity calls are given as the source filed them.

The test relates to T-47D breast. Briefly: NCI-60 one-dose screen, 48 h (100 = growth as untreated, 0 = no growth, -100 = all killed). As to conditions: 10 µM. The method, then:
Growth inhibition of the T-47D human tumor cell line is measured as a screen for anti-cancer activity. Cells are grown in 96 well plates and exposed to the test compound for 48 hours. Compounds are tested at a single concentration, which is 10^-5 M for most compounds. The reported endpoint is percent growth (GI% or GIPRCNT), where numbers from 0 - 100% represent growth inhibition, and numbers from -100% - 0 represent cell death. For example, a value of 40 represents 60% growth inhibition. A value of 0 means no net growth occurred over the course of the experiment. A value of -40 indicates 40% of cells at the beginning of the experiment died by the end of the experiment. A value of -100 means all cells are dead at the end of the experiment.
NCI-60 Human Tumor Cell Lines Screen was performed using the standard one-dose NCI protocol, which is described in more detail at https://dtp.cancer.gov/discovery_development/nci-60/default.htm.
Compounds with GIPRCNT values below 10 were considered active. Activity score was based on GIPRCNT using the following formula: […]
Score is 0 for GIPRCNT values of 100 or above, 50 for GIPRCNT values of 0, and 100 for GIPRCNT values of -100.
Consider `CC[C@]12C=CCN3CC[C@@]4(c5ccc(OC)cc5N(C)[C@H]4[C@@](O)(C(=O)OC)[C@@H]1OC(=O)CCC[P+](c1ccc(F)cc1)(c1ccc(F)cc1)c1ccc(F)cc1)[C@@H]32`, for which the growth is 10.4%.
For `CC[C@]12C=CCN3CC[C@@]4(c5ccc(OC)cc5N(C)[C@H]4[C@@](O)(C(=O)OC)[C@@H]1OC(=O)CCC[P+](c1ccc(C)cc1)(c1ccc(C)cc1)c1ccc(C)cc1)[C@@H]32`, the growth is -78.4% (active).
In the case of `Cc1c2oc3c(C)ccc(C(=O)N[C@@H]4C(=O)N[C@H](C(C)C)C(=O)N5CCC[C@H]5C(=O)N(C)CC(=O)N(C)[C@@H](C(C)C)C(=O)OC4C)c3nc-2c(C(=O)N[C@@H]2C(=O)N[C@H](C(C)C)C(=O)N3CC(=O)C[C@H]3C(=O)N(C)CC(=O)N(C)[C@@H](C(C)C)C(=O)OC2C)c(N)c1=O` (stereo not given in full), the growth is -5% (active).
On to `O=C(/C=C/c1ccc(F)cc1)c1nc2ccccc2n1Cc1ccc(F)cc1`, for which the growth was 16.6%.
Then `O=C(NCCCCC(c1ccc(F)cc1)c1ccc(F)cc1)Nc1ccc([N+](=O)[O-])c(C(F)(F)F)c1`, with -10.4% (active); and `O=C(/C=C/c1ccccc1Cl)c1nc2ccccc2n1Cc1ccc(F)cc1`, with -66.9% (active); and `O=C(/C=C/c1ccccc1)c1nc2ccccc2n1Cc1ccc(F)cc1`, with -15.9% (active).
As for `CC12OOC(C)(OO1)C2CCC(=O)NCCCNc1ccnc2cc(Cl)ccc12` (stereo not given), the growth is 40%.
For `CC1=C(C=O)C2=C(C)C3(CC3)[C@@](C)(O)C(=O)C2=C1`, the growth is 13.5%.
Then `O=C(/C=C/c1ccc(Cl)cc1)c1nc2ccccc2n1Cc1ccc(Br)cc1`, with 28%; and `CC[C@@]12CC(C(=O)OC)=C3Nc4cc5c(cc4[C@@]34CCN(C[C@H]3O[C@H]31)[C@@H]24)[C@@H]1[C@H](O5)[C@@H](O)[C@@]2(CC)CC(C(=O)OC)=C3Nc4cc(OC)ccc4[C@@]34CCN1[C@@H]24`, with 25.7%.
In the case of `COc1ccc(OC)c(/C=C/C(=O)c2nc3ccccc3n2Cc2ccc(F)cc2)c1` it was 10.5%; in that of `COC(=O)CCn1c(-c2ccc(-n3cc(-c4ccc(O[C@H]5O[C@@H]6OC7(C)CC[C@H]8[C@H](C)CC[C@@H]([C@H]5C)[C@@]68OO7)cc4)nn3)cc2)nc2ccccc21`, 14.9%.
In the case of `CC[C@]12C=CCN3CC[C@@]4(c5ccc(OC)cc5N(C)[C@H]4[C@@](O)(C(=O)OC)[C@@H]1OC(=O)CCC[P+](C1CCCCC1)(C1CCCCC1)C1CCCCC1)[C@@H]32` it was -1.81% (active); in that of `C[C@H]1[C@@H](CC(=O)N[C@@H](Cc2coc3ccccc23)B(O)O)O[C@@H]2OC3(C)CC[C@H]4[C@H](C)CC[C@@H]1[C@@]24OO3`, -27.7% (active); in that of `COC(=O)C[C@](O)(CCCC(C)C)C(=O)O[C@H]1C(OC)=C[C@@]23CCCN2CCc2cc4c(cc2[C@@H]13)OCO4`, 2.21% (active).
As for `N#C[Se]CC(=O)Nc1cccc(C(F)(F)F)c1`, the growth is 51%.
In the case of `COc1cc2cc(C(=O)N3C[C@@H](CCl)c4c3cc(OC(=O)N3CCN(C)[C@@H]5CSSC[C@@H]53)c3ccccc43)[nH]c2c(OC)c1OC` it was -5.73% (active); in that of `CC1=C(COCCOC(=O)c2ccc(S(=O)(=O)F)cc2)C2=C(C)C3(CC3)[C@@](C)(O)C(=O)C2=C1`, -13.2% (active); in that of `C#CC[Se]C(=O)c1ccc2n[se]nc2c1`, 62.9%.
Turning to `CC[C@]12C=CCN3CC[C@@]4(c5ccc(OC)cc5N(C)[C@H]4[C@@](O)(C(=O)OC)[C@@H]1OC(=O)CCCC[P+](C1CCCCC1)(C1CCCCC1)C1CCCCC1)[C@@H]32`, the growth is 3.83% (active).
Turning to `CC(=C\C(=O)Oc1ccc2c3c1OC1C(O)CCC4(O)C(C2)N(CC2CCC2)CCC314)/C=C1\CCCc2ccccc21` (stereo not given), the growth was 24.4%.
As to `O=C(/C=C/c1cccc(Br)c1)c1nc2ccccc2n1Cc1ccc(Br)cc1`, the growth was -0.946% (active).
`COCCOCCOCCOc1ccc(-n2cc(CCCN(CCNc3ccnc4cc(Cl)ccc34)C(=O)CCC(=O)O[C@@H]3O[C@@H]4OC5(C)CC[C@H]6[C@H](C)CC[C@@H]([C@H]3C)[C@@]46OO5)nn2)cc1`: the growth is 20.6%.
In the case of `C[C@H]1[C@@H](Oc2ccc(-c3cn(-c4ccnc5cc(Cl)ccc45)nn3)cc2)O[C@@H]2OC3(C)CC[C@H]4[C@H](C)CC[C@@H]1[C@@]24OO3` it was 25.6%; in that of `CC[C@]12C=CCN3CC[C@@]4(c5ccc(OC)cc5N(C)[C@H]4[C@@](O)(C(=O)OC)[C@@H]1OC(=O)CCCC[P+](c1ccc(OC)cc1)(c1ccc(OC)cc1)c1ccc(OC)cc1)[C@@H]32`, -46.6% (active); in that of `O=C(/C=C/c1ccc(Cl)cc1Cl)c1nc2ccccc2n1Cc1ccc(Br)cc1`, 44.4%.
`COc1cc(OC)c(/C=C/C(=O)c2nc3ccccc3n2Cc2ccc(F)cc2)c(OC)c1`: the growth is 61.8%.
Turning to `C#CC[Se]C(=O)c1ccc(C(=O)[Se]CC#C)s1`, the growth was 88.8%.
For the compound `CC(=O)Oc1ccccc1C(=O)NC([Se])=NC1CCCCC1`, the growth was -9.49% (active).
Consider `CCC[Se]C(=O)c1ccc(C(=O)[Se]CCC)s1`, for which the growth was 30%.
Then `CCOC(=O)C1=C(Nc2ccccc2)C(=O)OC12C(=O)Nc1ccccc12` (stereo not given), with 110%; and `C#CCCCN(CCNc1ccnc2cc(Cl)ccc12)C(=O)CCC(=O)O[C@@H]1O[C@@H]2OC3(C)CC[C@H]4[C@H](C)CC[C@@H]([C@H]1C)[C@@]24OO3`, with 27.9%; and `C[C@H]1[C@H](OC(=O)CCC(=O)Nc2cnccn2)O[C@@H]2OC3(C)CC[C@H]4[C@H](C)CC[C@@H]1[C@@]24OO3`, with 22.1%.
For `COP(=O)(CC(F)(F)C(F)(F)F)OC`, the growth is 13.2%.
Take `O=C(NC([Se])=NC1CCCCC1)c1ccccc1`: the growth is 46%.
In the case of `CN(C)CCc1cn(C2CCC2)c2cccc(O)c12` it was 69.9%; in that of `O=C([Se]C1C=CCCC1)c1ccc(C(=O)[Se]C2C=CCCC2)s1` (stereo not given), -48.1% (active).
Then `COc1cc(OC)c(S(=O)(=O)N(CCCl)CCCl)cc1C(=O)/C=C/c1cc(OC)c(OC)c(OC)c1`, with 21%; and `COC(=O)C[C@](O)(CCC(C)C)C(=O)O[C@H]1C(OC)=C[C@@]23CCCN2CCc2cc4c(cc2[C@@H]13)OCO4`, with -7.42% (active).
